target: FZD1; test: pooled miR-30 sensor sort-seq; sequence = guide strand; conditions: shRNA
Also: reference of the scale not given here.

| Sequence | sensor-assay potency score (higher = more potent) |
| --- | --- |
| TTGTCATTACACACCACTCGGT | -0.649 |
| TTTGCTGTTGGTGAGCCTCGTG | -0.218 |
| TTGAGGGTCTTGCCGGACCAGA | -1.52 |
| TTGCTGTTGGTGAGCCTCGTGT | -1.11 |

target: FZD4; test: as above; conditions: shRNA

| Sequence | sensor-assay potency score (higher = more potent) |
| --- | --- |
| TTGACTGAAAGACACATGCCGC | -0.778 |
| TTTGCTATCTGAAAGACCCAGT | 0.327 |
| TTTTAGTAGAATTTCCTCCAAA | -0.591 |
| TACAGTACTGAGAACACCCCAA | 0.428 |
| TCAGTCTTTCTAACTTGTCTGT | -0.388 |
| TATTATAGCACATACTGAGAAA | -1.2 |
| TCTTTCTAACTTGTCTGTCTTT | -0.962 |
| AACTTGTCTGTCTTTGTCCCAT | 0.289 |
| TAACAGGCAATCACACACGTTG | -0.53 |
| TATCAGTGAACTCCTTGGCTGA | -0.901 |
| TTGGTTTCCAACATAGCACAAG | -0.766 |

target: FZD5; test: as above; conditions: shRNA

| Sequence | sensor-assay potency score (higher = more potent) |
| --- | --- |
| AGGAGCAGCAGCAACAGCGAGG | -2.13 |
| TAGAGCAGCGTGAAGATGCCGA | 0.0125 |
| TAGGAAGAAGCGCAGGTCCGGC | -0.902 |
| TCCAGCTTGTCCGTCTTGGTGC | -1.11 |
| TTCCATGTCGATGAGGAAGGTG | -0.703 |
| TTCTCCAGCTTGTCCGTCTTGG | -0.54 |
| TCCATGTCGATGAGGAAGGTGG | -1.25 |
| TCTCGCGGTAGTGCTGCTCGTA | -1.3 |
| TACTTGAGCATGAGCACCCAGT | -0.921 |
| TAGCAGGCCACCACAATGCTGG | -0.787 |
| TTGATGACGCTGCGGATGCGGA | -1.12 |
| TAGAGCATAGGAAGAAGCGCAG | -0.267 |

target: FZD8; test: as above; conditions: shRNA

| Sequence | sensor-assay potency score (higher = more potent) |
| --- | --- |
| TTTACTTAAGGCATTTGCCTGG | 0.501 |
| TTATATCTGTTCTTACAGGGGT | -0.138 |
| TTGTAGTCCATGCACAGCGTGT | -1.01 |
| TGTTGCTTGATGACCGAGCGGA | -0.353 |
| TATCATGCTAATAGCAATCAAC | -0.951 |
| TATATCTGTTCTTACAGGGGTA | -0.151 |
| ATAATTAAGACATTTCTTGTTT | 0.00747 |
| TTGATGACCGAGCGGATGCGGA | -1.04 |
| TTCTTGTAGTCCTCTAGGCAGA | -1.02 |
| TGTAGGTGTAGTTGTAGCCGAT | -0.983 |
| TACTTGAGCATGAAGACGGCGT | 0.273 |
| TAAGACACGGAGCTCGCCGTGC | -0.78 |
